{
  "source": "PubChem BioAssay (Tox21)",
  "note": "Inconclusive results are not listed. Values without a mark were called inactive. Activity calls are given as the source filed them. The call rests on the fitted dose curve; in most records, active means well fitted curve in the direction sought with a large enough effect in the repeat runs; inconclusive means weak or mixed curves; inactive means no such curve, though single readings can be large; an effect the other way counts as inactive or inconclusive. On the % scale 0 is the no-effect control and ±100 the full control effect; potency means the concentration at half of the fitted maximal effect.",
  "data": [
    {"assay": "qHTS assay to identify small molecule agonists of the retinoic acid receptor (RAR) signaling pathway (AID 1159553)", "settings": "C3RL4 RARE luciferase reporter, agonist, 6 h; series mostly up to 73.3 µM; activation: at the top concentration", "outline": "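Luminescence was measured 30 min after luciferase reagent addition at room temperature. Before that, C3RL4 reporter cells (1,000 per well, plated overnight) were treated with compound for 6 hr at 37 C and 5% CO2.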", "values": [
      {"smiles": "O=C(CS)OCCOC(=O)CS", "activation": "-3.74%"},
      {"smiles": "Cc1cc(O)c(C(C)C)cc1Cl", "activation": "-3.54%"},
      {"smiles": "O=C(CCC1CCN(Cc2ccccc2)CC1)c1ccc2c(c1)NCCCC2", "activation": "-7.21%"},
      {"smiles": "CCOC(=O)N1CCC(n2c(=O)[nH]c3cc(Cl)ccc32)CC1", "activation": "-4.03%"},
      {"smiles": "CCOC(=O)c1ccccc1OC", "activation": "0.214%"},
      {"smiles": "CC(C)CCCC(=O)O", "activation": "-0.82%"},
      {"smiles": "CCC(C(=O)OCCOCCN(CC)CC)c1ccccc1", "note": "(centres undefined)", "activation": "-0.163%"},
      {"smiles": "CCCCC(=O)O[C@]1(C(=O)CO)CC[C@H]2[C@@H]3CCC4=CC(=O)CC[C@]4(C)[C@H]3[C@@H](O)C[C@@]21C", "activation": "-12.2%"},
      {"smiles": "O=C(O)c1ccccc1NCCc1ccccc1", "Potency": "23.7 µM (active)"},
      {"smiles": "CCOC(=N)CC(=O)OCC", "activation": "-2.62%"},
      {"smiles": "CC[C@@H]([C@H](C)O)n1ncn(-c2ccc(N3CCN(c4ccc(OC[C@@H]5CO[C@@](Cn6cncn6)(c6ccc(F)cc6F)C5)cc4)CC3)cc2)c1=O", "activation": "-7.82%"},
      {"smiles": "CCC(C)(C)C1CCC(O)CC1", "note": "(centres undefined)", "activation": "-3.21%"},
      {"smiles": "Cc1nc2ccccn2c(=O)c1CCN1CCC(C(=O)c2ccc(F)cc2)CC1", "activation": "-0.765%"},
      {"smiles": "O=C(O)c1cccc(O)c1", "activation": "-0.254% [at 94.8 µM]"},
      {"smiles": "O=C1OCCN1/N=C/c1ccc([N+](=O)[O-])o1", "activation": "-0.98%"},
      {"smiles": "CC(C)CCCCCCOC(=O)CCCCC(=O)OCCCCCCC(C)C", "activation": "-1.47%"},
      {"smiles": "CC1(C)C2=CCCC(C)(C)[C@]23CC[C@H]1C3", "activation": "-4.54%"},
      {"smiles": "COC(=O)[C@@H]1CC2=CC(=O)CC[C@]2(C)[C@@]23O[C@@H]2C[C@@]2(C)[C@@H](CC[C@@]24CCC(=O)O4)[C@H]13", "activation": "-0.951%"},
      {"smiles": "C=CC(C)(O)CCCC(C)CCCC(C)CCCC(C)C", "note": "(centres undefined)", "activation": "-1.62%"},
      {"smiles": "CCN(Cc1cccc(S(=O)(=O)O)c1)c1ccc(C(=C2C=CC(=[N+](CC)Cc3cccc(S(=O)(=O)[O-])c3)C=C2)c2ccccc2)cc1", "activation": "0.138%"},
      {"smiles": "COCc1c(C(C)C)nc(C(C)C)c(/C=C/[C@@H](O)C[C@@H](O)CC(=O)O)c1-c1ccc(F)cc1", "activation": "-3.73%"},
      {"smiles": "NC(=O)Nc1ccc(Cl)c(Cl)c1", "activation": "-6.42%"}
    ]},
    {"assay": "qHTS assay to identify small molecule antagonists of the estrogen related receptor (ERR) signaling pathway from Tox21 library - cell viability counter screen (AID 1224834); further: nearly all actives have a fitted effect of over 30% in size", "settings": "ERR reporter cells viability, CellTiter-Fluor, 17.5 h; series mostly up to 92.4 µM; viability change, negative = cytotoxic: at the top concentration", "outline": "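CellTiter-Fluor fluorescence, read after 30 min at 37 C, measures viability of ERR cells. Cells plated at 2,000/well and incubated 6 h before pin-tool compound addition, then exposed 17.5 hours at 37 C.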", "values": [
      {"smiles": "CC(C)(O)c1ccccc1CC[C@@H](SCC1(CC(=O)O)CC1)c1cccc(/C=C/c2ccc3ccc(Cl)cc3n2)c1", "viability change, negative = cytotoxic": "2.4% [at 42.5 µM]"},
      {"smiles": "CCC(=O)OC/C=C/c1ccccc1", "Potency": "inactive"},
      {"smiles": "O=C(CS)OCCOC(=O)CS", "viability change, negative = cytotoxic": "-4.54%"},
      {"smiles": "CN1CCN(c2c(F)cc3c(=O)c(C(=O)O)cn4c3c2OCN4C)CC1", "viability change, negative = cytotoxic": "6.99% [at 19 µM]"},
      {"smiles": "Cc1cc(O)c(C(C)C)cc1Cl", "Potency": "inactive"},
      {"smiles": "O=C(C(=O)c1ccccc1)c1ccccc1", "viability change, negative = cytotoxic": "-0.384%"},
      {"smiles": "CCOC(=O)c1ccccc1OC", "viability change, negative = cytotoxic": "3.41%"},
      {"smiles": "CC(C)CCCC(=O)O", "viability change, negative = cytotoxic": "0.117%"},
      {"smiles": "CCC(C(=O)OCCOCCN(CC)CC)c1ccccc1", "note": "(centres undefined)", "viability change, negative = cytotoxic": "-3.04% [at 42.5 µM]"},
      {"smiles": "CCCCC(=O)O[C@]1(C(=O)CO)CC[C@H]2[C@@H]3CCC4=CC(=O)CC[C@]4(C)[C@H]3[C@@H](O)C[C@@]21C", "viability change, negative = cytotoxic": "-0.304% [at 42.5 µM]"},
      {"smiles": "O=C(O)c1ccccc1NCCc1ccccc1", "viability change, negative = cytotoxic": "0.456% [at 42.5 µM]"},
      {"smiles": "CCOC(=N)CC(=O)OCC", "viability change, negative = cytotoxic": "0.847%"},
      {"smiles": "COc1cc2[nH]c(=O)[nH]c(=O)c2cc1OC", "viability change, negative = cytotoxic": "0.789% [at 42.5 µM]"},
      {"smiles": "CC[C@@H]([C@H](C)O)n1ncn(-c2ccc(N3CCN(c4ccc(OC[C@@H]5CO[C@@](Cn6cncn6)(c6ccc(F)cc6F)C5)cc4)CC3)cc2)c1=O", "Potency": "9.44 µM (active)"},
      {"smiles": "CCC(C)(C)C1CCC(O)CC1", "note": "(centres undefined)", "viability change, negative = cytotoxic": "0.808%"},
      {"smiles": "CCC(C)(O)CCC=C(C)C", "note": "(centres undefined)", "viability change, negative = cytotoxic": "0.838%"},
      {"smiles": "Cc1nc2ccccn2c(=O)c1CCN1CCC(C(=O)c2ccc(F)cc2)CC1", "viability change, negative = cytotoxic": "-2.11% [at 42.5 µM]"},
      {"smiles": "O=C(O)c1cccc(O)c1", "viability change, negative = cytotoxic": "-0.833%"},
      {"smiles": "O=C1OCCN1/N=C/c1ccc([N+](=O)[O-])o1", "viability change, negative = cytotoxic": "-7.47% [at 42.5 µM]"},
      {"smiles": "CC(C)C(OC(=O)c1ccccc1)C(C)(C)COC(=O)c1ccccc1", "note": "(centres undefined)", "viability change, negative = cytotoxic": "-1.23%"},
      {"smiles": "CC(C)C(=O)O", "viability change, negative = cytotoxic": "-0.893%"},
      {"smiles": "CC(C)CCCCCCOC(=O)CCCCC(=O)OCCCCCCC(C)C", "viability change, negative = cytotoxic": "3.27%"},
      {"smiles": "C[C@@H]1C[C@H]2[C@@H]3CCC4=CC(=O)C=C[C@]4(C)[C@@]3(F)[C@@H](O)C[C@]2(C)[C@H]1C(=O)CO", "viability change, negative = cytotoxic": "1.01% [at 42.5 µM]"},
      {"smiles": "CC1(C)C2=CCCC(C)(C)[C@]23CC[C@H]1C3", "viability change, negative = cytotoxic": "-5.46%"},
      {"smiles": "CNC(=S)NC", "viability change, negative = cytotoxic": "-8.66%"},
      {"smiles": "CCCCC/C(=C\\c1ccccc1)CO", "viability change, negative = cytotoxic": "-9.91%"},
      {"smiles": "Cc1cc(C(=C2C=CC(=Nc3ccc(S(=O)(=O)O)cc3S(=O)(=O)O)C=C2)c2ccc(Nc3ccc(S(=O)(=O)O)cc3)cc2)ccc1N", "viability change, negative = cytotoxic": "-3.6% [at 42.5 µM]"},
      {"smiles": "CC(N)CN", "note": "(centres undefined)", "viability change, negative = cytotoxic": "16.4%"},
      {"smiles": "COc1cc2c(N3CCN(C(=O)Nc4ccc(OC(C)C)cc4)CC3)ncnc2cc1OCCCN1CCCCC1", "Potency": "29.8 µM (active)"},
      {"smiles": "Nc1nc(Cl)nc2c1ncn2[C@@H]1O[C@H](CO)[C@@H](O)[C@@H]1F", "viability change, negative = cytotoxic": "3.3% [at 42.5 µM]"},
      {"smiles": "COC(=O)[C@@H]1CC2=CC(=O)CC[C@]2(C)[C@@]23O[C@@H]2C[C@@]2(C)[C@@H](CC[C@@]24CCC(=O)O4)[C@H]13", "viability change, negative = cytotoxic": "5.82% [at 42.5 µM]"},
      {"smiles": "CCCCN(CCCC)CCCOC(=O)c1ccc(N)cc1", "viability change, negative = cytotoxic": "-3.44% [at 42.5 µM]"},
      {"smiles": "C=CC(C)(O)CCCC(C)CCCC(C)CCCC(C)C", "note": "(centres undefined)", "viability change, negative = cytotoxic": "2.9%"},
      {"smiles": "CCN(Cc1cccc(S(=O)(=O)O)c1)c1ccc(C(=C2C=CC(=[N+](CC)Cc3cccc(S(=O)(=O)[O-])c3)C=C2)c2ccccc2)cc1", "viability change, negative = cytotoxic": "-10.1% [at 42.5 µM]"},
      {"smiles": "COCc1c(C(C)C)nc(C(C)C)c(/C=C/[C@@H](O)C[C@@H](O)CC(=O)O)c1-c1ccc(F)cc1", "Potency": "inactive"},
      {"smiles": "CCCCCCOC(=O)CCCCCCCC(=O)OCCCCCC", "viability change, negative = cytotoxic": "4.54%"},
      {"smiles": "NC(=O)Nc1ccc(Cl)c(Cl)c1", "viability change, negative = cytotoxic": "0.546%"}
    ]}
  ]
}
